The panel holds about 83,000 compounds, 20% with a hit somewhere; the sample as a whole holds those more often.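 Step 1: grow cells in 96-well plates. Step 2: add test compound at a single concentration. Step 3: incubate 48 h. Step 4: record percent growth.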 Calls of active or inactive are those of the source. The calls were made as follows: active = growth percent below 10; inactive = the rest.
Experiments:
Experiment in all cases: NCI-60 one-dose screen, 48 h (100 = growth as untreated, 0 = no growth, -100 = all killed)
Conditions in all cases: 10 µM unless noted
[1] = tested on: SR leukemia
[2] = tested on: RPMI-8226 leukemia
[3] = tested on: OVCAR-8 ovarian
[4] = tested on: OVCAR-5 ovarian
[5] = tested on: OVCAR-4 ovarian
[6] = tested on: SK-OV-3 ovarian
[7] = tested on: IGROV1 ovarian
[8] = tested on: OVCAR-3 ovarian
[9] = tested on: HS 578T breast
[10] = tested on: NCI/ADR-RES ovarian
[11] = tested on: T-47D breast
[12] = tested on: BT-549 breast
[13] = tested on: MDA-MB-435 melanoma
[14] = tested on: MCF7 breast
[15] = tested on: HCT-116 colon
[16] = tested on: HCC-2998 colon
[17] = tested on: KM12 colon
[18] = tested on: SW-620 colon

Measured: growth

CCN1C(=S)N(c2ccccc2)C2C1NN=c1s/c(=C3\C(=O)N(C(C)C)c4ccccc43)c(=O)n12 (stereo not drawn)
inactive: [1] 46.2% | [2] 97.4% | [3] 54.1% | [4] 93.9% | [6] 104% | [7] 71% | [8] 84.2% | [9] 54.8% | [10] 64.1% | [11] 62.8% | [12] 96.6% | [13] 93.3% | [14] 64.7% | [15] 41.7% | [16] 109% | [17] 81.7%
active: [5] 1.68%

COc1cc2c(cc1OCCCN1CCN(CCCOc3cc4c(cc3OC)C(=O)N3CCC[C@H]3C=N4)CC1)C=CC(C)(C)O2
inactive: [10] 32.6%
active: [1] -58.3% | [2] -8.49% | [3] -56.7% | [4] -80.7% | [5] -71.2% | [6] -83.9% | [7] -89.1% | [8] -75.6% | [9] -77.9% | [11] -55.2% | [13] -72.9% | [18] -100% | [14] -100% | [15] -96% | [16] -82.1% | [17] -82%

Cc1[nH]c(C(=O)Nc2ccc(C(=O)N3CCN(c4cc5c(cc4F)c(=O)c(C(=O)O)cn5C4CC4)CC3)cc2OC(C)C)c(Cl)c1Cl
inactive: [1] 45.9% | [2] 34.2% | [3] 78.2% | [4] 95.1% | [5] 94.5% | [6] 110% | [7] 49.5% | [8] 85.8% | [9] 87.2% | [10] 78.4% | [11] 84% | [13] 88.5% | [18] 96.3% | [14] 88.8% | [15] 38.1% | [16] 96.4% | [17] 80.4%

CCC1=C[C@@H]2C[C@]3(C(=O)OC)c4[nH]c5ccccc5c4CC[N@+](CC(=O)Nc4cc5c(cc4OC)N(C)[C@H]4[C@@](O)(C(=O)OC)[C@H](OC(C)=O)[C@]6(CC)C=CCN7CC[C@]54[C@@H]76)(C2)[C@H]13
inactive: [1] 99.4% | [2] 105% | [3] 102% | [4] 109% | [5] 104% | [6] 105% | [7] 104% | [8] 109% | [9] 99.4% | [10] 106% | [11] 105% | [13] 105% | [18] 100% | [14] 103% | [15] 102% | [16] 110% | [17] 104%

Cc1ccc(-c2nc(N3CCCNCC3)c3oc(-c4ccc(C)cc4)nc3n2)cc1
active: [1] -44.5% | [2] -51% | [3] -58.6% | [5] 2.2% | [8] -67.7% | [11] -46% | [14] -64.8%
inactive: [4] 78.5% | [6] 98.1% | [7] 12.2% | [9] 110% | [10] 16.3% | [12] 90.2% | [13] 70.8% | [15] 27.5% | [16] 40.9% | [17] 11.3%

O=C1/C(=C/c2ccccc2O)CC/C1=C\c1ccccc1O
active: [1] 8.12% | [2] -6.74% | [12] 2%
inactive: [3] 68.9% | [4] 126% | [5] 63.4% | [6] 102% | [7] 32.1% | [8] 30.9% | [9] 70.7% | [10] 72.7% | [11] 47.3% | [13] 26.4% | [14] 24.3% | [15] 16.7% | [16] 104% | [17] 75.7%

CCOC(=O)c1cc2c(n1Cc1cc(OC)c(OC)c(OC)c1)-c1nc(N)sc1CCC2
inactive: [2] 75.9% | [3] 55.4% | [4] 98.3% | [5] 65% | [6] 29.3% | [7] 50.8% | [8] 21.1% | [9] 55.7% | [10] 20.8% | [11] 43.3% | [12] 51.2% | [14] 27.6% | [15] 34.1% | [16] 73.1% | [17] 30.8%
active: [1] 5.15% | [13] -38.7%

Cn1c(=O)c2nc(/C=C/c3ccccc3)c(=O)[nH]c2n(C)c1=S
inactive: [1] 111% | [2] 110% | [3] 105% | [4] 110% | [5] 107% | [6] 118% | [7] 107% | [8] 116% | [9] 107% | [10] 106% | [11] 104% | [12] 110% | [13] 103% | [14] 93.9% | [15] 105% | [16] 106% | [17] 104%

O=C(c1ccncc1)N1N=C(c2ccc(Cl)cc2)C[C@H]1c1cn(-c2ccccc2)nc1-c1ccccc1
inactive: [1] 91.1% | [2] 105% | [3] 74.6% | [4] 105% | [5] 82.6% | [6] 83.4% | [7] 99.4% | [8] 94.7% | [9] 87.2% | [10] 87% | [11] 87.6% | [12] 92.5% | [13] 89.3% | [14] 74.8% | [15] 73.5% | [16] 92.2% | [17] 86.1%

NNc1nc(-c2cccnc2)nc2c1sc(=S)n2-c1ccccc1
inactive: [1] 88.3% | [2] 106% | [3] 92.8% | [4] 102% | [5] 100% | [6] 79.6% | [7] 97.9% | [8] 93.1% | [9] 112% | [10] 102% | [11] 62.9% | [12] 72.7% | [13] 112% | [14] 92.5% | [15] 76.4% | [16] 108% | [17] 102%

O=C(O)CCCN1C(=O)/C(=C/c2cn(-c3ccccc3)nc2-c2ccc([N+](=O)[O-])cc2)SC1=S
inactive: [1] 33.3% | [2] 46.8% | [3] 44.4% | [4] 94.3% | [5] 64% | [6] 59.1% | [7] 58.3% | [8] 61.6% | [9] 63.6% | [10] 43.5% | [11] 61.6% | [12] 55.1% | [13] 48.6% | [14] 52.3% | [15] 36.9% | [16] 64.6% | [17] 54.1%

Cc1ccc(Nn2c(SCC(=O)Nc3nc(-c4ccccc4)cs3)nc(C)c2C)cc1
inactive: [1] 72.6% | [2] 55.8% | [3] 55.5% | [4] 81.8% | [5] 32% | [6] 64.1% | [7] 86% | [8] 78.5% | [9] 106% | [10] 34.4% | [13] 76.7% | [18] 98.8% | [14] 28.5% | [15] 40.2% | [16] 92% | [17] 82.9%
active: [11] -2.45%

CC1CN(S(=O)(=O)c2oc(-c3ccc(Cl)cc3)nc2C#N)CC(C)O1 (stereo not drawn)
active: [1] -12.9% | [15] -53.4%
inactive: [2] 24.2% | [3] 54.6% | [4] 100% | [5] 92.4% | [6] 99.9% | [7] 80.5% | [8] 34.4% | [9] 98.7% | [10] 101% | [11] 27% | [12] 89% | [13] 86.4% | [14] 55.2% | [16] 105% | [17] 100%

COc1ccc(OC)c(-c2nc(SCC(=O)c3ccc(C#N)cc3)[nH]c(=O)c2C#N)c1
inactive: [1] 97.3% | [2] 114% | [3] 99.3% | [4] 89.5% | [5] 106% | [6] 78% | [7] 96.4% | [8] 89.4% | [9] 102% | [10] 97.4% | [11] 117% | [12] 99.4% | [13] 100% | [14] 100% | [15] 95% | [16] 95.9% | [17] 91.8%

N=C(N)c1ccc(-c2ccc(-c3ccc(Cl)cc3Cl)s2)cc1
active: [1] 4.31% | [2] -24.4% | [3] -21.3% | [5] -16.2% | [7] -37.5% | [8] -16.4% | [13] -2.28% | [18] -52.1% | [14] -65.4% | [15] -60.1% | [16] -65.9% | [17] -87.3%
inactive: [4] 38.6% | [6] 88% | [9] 71.6% | [10] 77.5% | [11] 47.2%

Cn1ccnc1C(=O)/C=C/c1ccc(C(=O)Nc2ccc(Cl)cc2)cc1
inactive: [3] 14.3% | [4] 12.6% | [5] 18.1% | [6] 42.2% | [9] 18.4% | [13] 23.8% | [14] 12.6%
active: [1] -8.67% | [2] -8.46% | [7] -22.4% | [8] -12.8% | [10] 5.79% | [11] 9.37% | [12] -7.95% | [15] -49% | [16] -10.1% | [17] -49.8%

CCSc1nc2scc(C)c2c(=O)[nH]1
inactive: [1] 101% | [2] 101% | [3] 99.3% | [4] 99.8% | [5] 96.7% | [7] 102% | [8] 107% | [9] 95.5% | [10] 102% | [11] 101% | [12] 96.8% | [13] 105% | [18] 104% | [14] 96.3% | [15] 101% | [16] 106% | [17] 103%

COc1ccc(Nc2nc(-c3cc(O)c(C)c(C)c3O)cs2)cc1
active: [13] 7.82%
inactive: [1] 37.1% | [2] 33.6% | [3] 70.7% | [4] 103% | [5] 73.7% | [7] 66.5% | [8] 10.5% | [9] 76.7% | [10] 23% | [11] 39.5% | [12] 79.1% | [18] 70.6% | [14] 47.1% | [15] 82.5% | [16] 110% | [17] 23.7%

CCOC(=O)c1ccc2c(c1)nc(-c1ccccc1)n2C1CCCCC1
inactive: [1] 62.9% | [2] 63.7% | [3] 89.5% | [4] 117% | [5] 102% | [6] 36.7% | [7] 106% | [8] 108% | [9] 111% | [10] 105% | [11] 66.8% | [13] 102% | [18] 111% | [14] 93.3% | [15] 63.7% | [16] 91.6% | [17] 95.1%

Reference: PubChem BioAssay (NCI)
